Assay results: PubChem BioAssay (NCI)
This is part of a sample that, as a whole, favours compounds with a hit. Of some 83,000 tested, about 20% had one in any assay.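 How to read the values: 0–100, growth inhibition (40 = 60% inhibited); 0, no net growth; -100 to 0, cell death (-40 = 40% of starting cells died; -100 = all dead).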 Values without a mark were called inactive. Active and inactive are the calls of the source.

The compounds below were run on MCF7 breast (assay: NCI-60 one-dose screen, 48 h (100 = growth as untreated, 0 = no growth, -100 = all killed)). Conditions: 10 µM unless noted.
Procedure: Growth inhibition of the MCF7 human tumor cell line is measured as a screen for anti-cancer activity. Cells are grown in 96 well plates and exposed to the test compound for 48 hours. Compounds are tested at a single concentration, which is 10^-5 M for most compounds. The reported endpoint is percent growth (GI% or GIPRCNT), where numbers from 0 - 100% represent growth inhibition, and numbers from -100% - 0 represent cell death. For example, a value of 40 represents 60% growth inhibition. A value of 0 means no net growth occurred over the course of the experiment. A value of -40 indicates 40% of cells at the beginning of the experiment died by the end of the experiment. A value of -100 means all cells are dead at the end of the experiment.
NCI-60 Human Tumor Cell Lines Screen was performed using the standard one-dose NCI protocol, which is described in more detail at https://dtp.cancer.gov/discovery_development/nci-60/default.htm.
Compounds with GIPRCNT values below 10 were considered active. Activity score was based on GIPRCNT using the following formula: […]
Score is 0 for GIPRCNT values of 100 or above, 50 for GIPRCNT values of 0, and 100 for GIPRCNT values of -100.
For O=C([O][Hg][CH2]C1OCCOC1[CH2][Hg][O]C(=O)c1ccccc1)c1ccccc1 (stereo not given), the growth was -31.7% (active). Work on CO[C@H]1CC[C@@]2(C)C(=CC[C@@H]3[C@@H]2CC[C@]2(C)C(=O)C(=O)C[C@@H]32)C1 yielded a growth of 102%. Work on O=C(Nc1ccc(O)cc1)C(Cl)(Cl)Cl yielded a growth of 99.1%. With O=C(CC1(O)C(=O)N(Cc2ccccc2)c2ccc(F)cc21)c1ccc(C(=O)NCC2CCC3(CC2)OOC2(CCCCC2)OO3)cc1 (stereo not given) the growth was 7.64% (active). c1ccc(CSC(c2ccccc2)c2ccccc2)cc1 gave a growth of 124%. COc1ccc2c(c1)c(C1(O)CC(CSC#N)OC1=O)cn2C(=O)c1ccc(Cl)cc1 (stereo not given) was tested, and the growth was 91.6%. In the case of CC(C)[C@@H]1NC(=O)[C@]2(C)CSC(=N2)c2csc(n2)CNC(=O)C[C@@H](/C=C/CCS)OC1=O, the growth is reported as 13.9%. C[C@@H]1O[C@@H](O[C@H]2C[C@@H](O)[C@]3(CO)C4C(CC[C@]3(O)C2)[C@@]2(O)CC[C@H](C3=CC(=O)OC3)[C@@]2(C)C[C@H]4O)[C@H](O)[C@H](O)[C@H]1O (stereo not given in full) was tested, and the growth was -48.1% (active). C=C(C)[C@@]12OC3(/C=C/C=C/CCCCC)O[C@@H]1[C@@H]1[C@@H]4O[C@]4(CO)[C@@H](O)[C@]4(O)C(=O)C(C)=C[C@H]4[C@@]1(O3)[C@H](C)[C@H]2OC(=O)c1ccccc1 was tested, and the growth was 38.7%. CCOC(=O)[C@@H](C)C[C@H](Cc1ccccc1)NC(=O)c1csc([C@@H](C[C@H](C(C)C)N(C)C(=O)CNC(=O)[C@H]2CCCCN2C)OC(C)=O)n1 showed a growth of 17.9%. For COC(=O)[C@@H](C)C[C@H](Cc1ccccc1)NC(=O)c1csc([C@@H](C[C@H](C(C)C)N(C)C(=O)[C@@H](NC(=O)[C@H]2CCCCN2C)C(C(F)(F)F)C(F)(F)F)OC(C)=O)n1, the growth was 12.2%. CCOC(=O)N[C@H]1CCc2c(Br)c(OC)c(OC)c(OC)c2-c2ccc(SC)c(=O)cc21 showed a growth of 10.8%. With CCCCOc1ccc(C(N)Cc2ccccc2)cc1 (stereo not given) the growth was 81.7%. CCn1c2ccccc2c2cc(C(=O)c3cccc4c3CCCN4)ccc21 gave a growth of 96.5%. CC(=O)c1ccc(C(=O)NCC2CCC3(CC2)OOC2(CCCCC2)OO3)cc1 was tested, and the growth was 81.7%. Compound O=C(CC1(O)C(=O)N(Cc2ccccc2)c2ccc(Cl)cc21)c1ccc(C(=O)NCC2CCC3(CC2)OOC2(CCCCC2)OO3)cc1 (stereo not given) has a growth of 17.4%. With CCC(CC)CC1(C)CC2(C)CCOC2OO1 (stereo not given) the growth was 104%. For COc1cc(/C=C\c2cc(OC)c(OC)c(OC)c2)cc(NS(=O)(=O)c2cccc(Cl)c2)c1OC, the growth was 7.6% (active). With CCCCCCC(=O)NC1=C(N2CC2)C(=O)C(NC(=O)CCCCCC)=C(N2CC2)C1=O the growth was 19.1%. Compound COc1ccc(C2=N[C@@H](Cc3ccccc3)C(=O)Nc3ccsc32)cc1 has a growth of 24.1%. Work on COc1ccc(-n2c(C)nc3cc(OC)c(OC)cc3c2=O)cc1OC yielded a growth of 91.8%. Work on COP(=O)(OC)C(O)c1ccc(Cl)cc1 (stereo not given) yielded a growth of 98.4%. COc1ccc2nc(NC(=O)COc3cc(/C=C\c4cc(OC)c(OC)c(OC)c4)ccc3OC)sc2c1 gave a growth of 16.9%. Work on COc1cc2ncnc(Nc3ccc(F)c(Cl)c3)c2cc1OCC(=O)N1CCN(C)CC1 yielded a growth of 80.4%. NC(=O)c1c(Br)n(C2OC(CO)C(O)C2O)c2ncnc(N)c12 (stereo not given) was tested, and the growth was -18.6% (active). In the case of CC(=O)OC1CCC2C3CCC4=C/C(=N/OC(=O)c5ccc(N(CCCl)CCCl)cc5)CCC4(C)C3CC(C)C12 (stereo not given), the growth is reported as 99.3%. CC1CCCC(C[N+](C)(C)C)C1=O (stereo not given) was tested, and the growth was 103%. Work on CCCCCCCC[n+]1ccc2ccccc2c1 yielded a growth of 41.1%. In the case of N#C[S-].[Au+].c1ccc(CN2[CH-]N(Cc3ccccc3)C(c3ccccc3)=C2c2ccccc2)cc1, the growth is reported as 4.87% (active). In the case of COc1cccc2c1c(C(=O)C(=O)Nc1cc(C)no1)cn2Cc1ccc(F)cc1, the growth is reported as 26.9%. O=P(N1CC1)(N1CC1)N1CCc2ccccc21 was tested, and the growth was 86.5%. Compound CC(C)=CCC[C@H](C(=O)O)[C@@H]1CC[C@]2(C)C3=C(CC[C@@]12C)[C@@]1(C)CC[C@H](O)C(C)(C)[C@@H]1CC3 has a growth of 88.9%. With CC(C)[C@]12O[C@H]1[C@@H]1O[C@]13[C@]1(O[C@H]1C[C@H]1c4c(C(=O)c5ccccc5)oc(OC(=O)c5ccccc5)c4CC[C@@]13C)[C@@H]2O the growth was 12.5%. In the case of CC1=C(CCCNS(C)(=O)=O)C2=C(C)C3(CC3)[C@@](C)(O)C(=O)C2=C1, the growth is reported as 20.7%. For C=CCCCCCCCCC(=O)[O-].C=CCCCCCCCCC(=O)[O-].[Zn+2], the growth was 108%. Nc1nc([Se])c2ncn(C3OC(CO)C(O)C3O)c2n1 (stereo not given) was tested, and the growth was 42.9%. For CCOC(=O)[C@@H](C)C[C@H](Cc1ccccc1)NC(=O)c1nc([C@@H](C[C@H](C(C)C)N(C)C(=O)[C@@H](NC(=O)[C@H]2CCCCN2C)C(C)C)OC(C)=O)sc1CCOCc1ccccc1, the growth was 5.53% (active). O=C(c1cccc(O)c1O)c1cn(Cc2ccc(F)cc2)c2cccc(O)c12 showed a growth of 26.9%. Work on NC(=Nc1ccccc1)N[N+](=O)[O-] yielded a growth of 100%. Compound COc1ccc(C(=O)c2cc(OC)c(OC)c(OC)c2)cc1OC(C)=O has a growth of 15.7%.
